The values that follow come from PubChem BioAssay.

The structures appear in SMILES notation. Activity calls are given as the source filed them.

In one experiment the target is Albumin (Bos taurus) (UniProt P02769). The experiment in a line: bovine serum albumin binders on microarray, profiling panel, artefact control for SMM control protein annotation, biochemical, small-molecule microarray, Alexa647 label, 635/667 nm fluorescence (AID 1118).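 Further: score merges 667 nm emission intensity and signal-to-noise per printed compound spot.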 The conditions noted are these: BSA-A647 binding, fluorescence 635 nm, higher = more signal.
Chain of Albumin (Bos taurus) (P02769 whole entry, looked up): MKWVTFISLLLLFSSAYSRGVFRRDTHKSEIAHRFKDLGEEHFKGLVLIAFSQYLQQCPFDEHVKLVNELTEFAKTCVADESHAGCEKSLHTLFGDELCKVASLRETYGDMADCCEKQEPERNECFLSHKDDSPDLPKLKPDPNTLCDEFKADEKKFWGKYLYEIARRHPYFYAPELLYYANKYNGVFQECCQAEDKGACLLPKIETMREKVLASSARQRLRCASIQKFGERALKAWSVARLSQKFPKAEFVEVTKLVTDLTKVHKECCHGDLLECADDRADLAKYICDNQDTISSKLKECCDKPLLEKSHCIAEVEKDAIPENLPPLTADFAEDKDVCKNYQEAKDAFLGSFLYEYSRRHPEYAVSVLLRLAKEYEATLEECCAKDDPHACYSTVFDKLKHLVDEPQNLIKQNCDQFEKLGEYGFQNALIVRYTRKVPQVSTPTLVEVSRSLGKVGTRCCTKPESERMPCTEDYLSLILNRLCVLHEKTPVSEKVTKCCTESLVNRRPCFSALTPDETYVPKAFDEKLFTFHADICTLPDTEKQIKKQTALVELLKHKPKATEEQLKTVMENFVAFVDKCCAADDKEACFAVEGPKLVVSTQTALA
Experiment [1] is described as follows: small-molecule microarray binders of probe aXIP, primary screen, biochemical, NeuroSMM set, 635/667 nm fluorescence (AID 1119).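 Further: probe is the protein aXip251-270 applied at 1 µg/mL to compound-printed slides; binding of probe to printed compounds measured as 667 nm fluorescence plus signal to noise.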 Conditions: higher = more signal, called active from +8 up or from −8 down.
Experiment [2] can be described thus: small-molecule binders of probe aNOTCH3, primary screen, biochemical, small-molecule microarray, 635/667 nm fluorescence (AID 1120).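 Further: probe is a biotin-tagged antibody raised against NOTCH3 rather than NOTCH3 protein; score merges spot fluorescence near 667 nm with spot signal to noise.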 The conditions noted are these: higher = more signal.
Experiment [3] is described as follows: small-molecule binders of probe aNOTCH2, primary screen, biochemical, small-molecule microarray, 635/667 nm fluorescence (AID 1121).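 Further: score merges feature fluorescence read at 667 nm with its signal to noise.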 The conditions noted are these: higher = more signal.
The target in experiment [4] is Carbonic anhydrase 2 (Homo sapiens) (UniProt P00918). Description: CAII small-molecule binders, profiling panel, biochemical, small-molecule microarray, Alexa647-labelled CAII (AID 1122). The conditions noted are these: CAII-A647 binding fluorescence, higher = more signal.
The nature of experiment [5]: COS7 lysate on small-molecule microarray, probe aHis, 635 nm (AID 1123).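 Further: z-score combines 667nm fluorescence intensity with signal-to-noise per printed compound spot.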 The conditions noted are these: COS7 cell lysate, fluorescence, higher = more signal.
Experiment [6] is described as follows: compound binding in COS7 lysate, probe aLAP1, primary screen, cell lysate, small-molecule microarray (AID 1124).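 Further: lysate comes from COS7 cells expressing LAP1 and is applied at 0.3 µg/mL; score merges spot fluorescence near 667 nm with signal-to-noise over triplicate slides.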 Conditions: probe aLAP1, fluorescence, higher = more signal.
In a further experiment the test system is Sam68 (KHDRBS1). The experiment in a line: Sam68 small-molecule binders, primary screen, biochemical, small-molecule microarray, 635 nm fluorescence (AID 1125).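 Further: score merges 667 nm channel intensity with signal to noise over triplicate slides.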 Conditions: small-molecule microarray binding, higher = more signal.
In experiment [7] the test system is Chordin-like protein 2 (CHRDL2). The experiment in a line: CHRDL2 small-molecule binders, primary screen, biochemical, small-molecule microarray, 635 nm fluorescence (AID 1126).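 Further: printed compound slides probed with Chrdl2 protein at 4 µg/mL for 1 h at 4 C; score merges 667 nm emission intensity with signal to noise over three replicate slides.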 The conditions noted are these: small-molecule microarray binding, fluorescence 635 nm; higher = more signal.
Experiment [8] deals with Concanavalin-A (Canavalia ensiformis) (UniProt P02866). Description: ConA small-molecule binders, primary screen, artefact control for SMM control protein annotation, biochemical, small-molecule microarray, Alexa647 label, 635 nm (AID 1127).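 Further: z combines 667 nm emission intensity with signal-to-noise across three replicate slides.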 The conditions noted are these: ConA-A647 binding fluorescence, higher = more signal.
Chain of Concanavalin-A (Canavalia ensiformis) (P02866 whole entry, looked up): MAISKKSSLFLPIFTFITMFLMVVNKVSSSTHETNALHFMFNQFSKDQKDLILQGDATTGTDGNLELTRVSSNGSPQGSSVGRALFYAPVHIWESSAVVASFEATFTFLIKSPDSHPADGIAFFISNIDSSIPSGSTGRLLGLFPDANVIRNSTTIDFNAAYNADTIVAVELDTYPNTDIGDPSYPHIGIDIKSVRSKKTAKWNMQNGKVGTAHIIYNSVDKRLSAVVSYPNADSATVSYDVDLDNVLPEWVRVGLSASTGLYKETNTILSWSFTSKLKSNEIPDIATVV

Regarding `COc1cc2c(cc1OC)CN(C(=O)[C@@H]1[C@H]3C(=O)O[C@H](c4ccccc4)[C@H](c4ccccc4)N3[C@H](c3ccc(O)cc3)[C@@]13C(=O)Nc1ccc(C#CC4=CCCCC4)cc13)CC2`, the composite z-score with Albumin (Bos taurus) was 0.833; in experiment [2], 0.0522; in [3], -0.0142; in experiment [4], 0.5; in experiment [5], 1.49; in experiment [6], 0.453. Besides, the composite z-score was determined as 1.3 with Sam68 (KHDRBS1), 0.153 in experiment [7] and 1.1 in [8]. In [1], the composite Z-score was -0.0662 (inactive).
On to `CCCCC(=C=CC[C@@H](O)c1ccccc1OCCO)C[C@@H](O)c1ccccn1`, for which the composite z-score was 0.043 with Albumin (Bos taurus); -0.0077 in [2]; -0.197 in experiment [3]; 0.678 in experiment [4]; 0.522 in experiment [5]; 0.137 in experiment [6]. Besides, the composite z-score in the experiment on Sam68 (KHDRBS1) was 0.81; in [7] it was 0.179; in experiment [8] it was 0.287. Further, the composite Z-score in [1] is 0.504 (inactive).
On to `CC(C)c1ccc(NN2C(C(O)C3=C[C@H]4C[C@@H](C3)C4(C)C)C=CC3C(=O)N(c4ccccc4)C(=O)C32)cc1` (stereo not given in full), for which the composite z-score with Albumin (Bos taurus) worked out at 0.97; in [2], 0.333; in experiment [3], 0.248; in [4], 0.662; in experiment [5] it was 2.04; in experiment [6] it was 1.09. For the same compound, the composite z-score with Sam68 (KHDRBS1) turned out to be 1.17; in experiment [7] it was 0.4; in experiment [8] it was 1.12. The composite Z-score in [1] was 0.378 (inactive).
Regarding `CCOC(=O)C[C@H]1[C@H](OC(=O)c2ccc(-c3ccccc3)cc2)[C@@H](NC(=O)c2ccc(-c3ccccc3)cc2)c2cc(OCCCO)ccc2N1C(=O)c1ccccc1`, the composite z-score in the experiment with Albumin (Bos taurus) was 0.771; in experiment [2], 0.0916; in experiment [3] it was -0.129; in [4], 0.277; in experiment [5], 0.895; in [6] it was 0.331. Besides, the composite z-score is 1.32 with Sam68 (KHDRBS1), -0.0105 in experiment [7] and 1.06 in experiment [8]. Also, the composite Z-score in [1] was 0.884 (inactive).
In the case of `CN1C(=O)C2C=CC(C(O)COCc3ccccc3)N(Nc3ccc([N+](=O)[O-])cc3[N+](=O)[O-])C2C1=O` (stereo not given), the composite z-score came to 0.186 with Albumin (Bos taurus); 0.0596 in experiment [2]; 0.046 in experiment [3]; 0.368 in experiment [4]; 1.49 in [5]; 0.578 in experiment [6]. Further, the composite z-score in the experiment on Sam68 (KHDRBS1) is 0.447; in experiment [7] it was -0.693; in experiment [8] it was -0.445. Also, the composite Z-score in experiment [1] was 0.215 (inactive).
`C=C(C(=O)CC[C@H](OC(=O)c1ccccc1-c1ccccc1C(=O)O)c1ccc(OCCO)cc1)C(C)C`: the composite z-score in the experiment with Albumin (Bos taurus) was 0.816; in [2], 0.0282; in [3], -0.106; in experiment [4], 0.59; in experiment [5], 1.61; in experiment [6] it was -0.284. The composite z-score was 0.884 in the experiment with Sam68 (KHDRBS1), -0.0766 in experiment [7] and 0.708 in experiment [8]. The composite Z-score in experiment [1] was -0.691 (inactive).
For `COC(=O)C(CC#Cc1ccc2c(c1)[C@]1(C(=O)N2)[C@H](c2ccccc2OCCO)N2[C@H](c3ccccc3)[C@H](c3ccccc3)OC(=O)[C@H]2[C@@H]1C(=O)N1CCN(c2ncccn2)CC1)C(=O)OC`, the composite z-score is 0.706 with Albumin (Bos taurus); 0.0052 in [2]; -0.132 in experiment [3]; 0.23 in [4]; 1.18 in [5]; 0.309 in experiment [6]. The composite z-score was determined as 1.31 in the experiment on Sam68 (KHDRBS1), 1.1 in experiment [7] and 1.11 in experiment [8]. Besides, the composite Z-score in experiment [1] was 0.156 (inactive).
On to `COC(=O)[C@@]1(Cc2ccc(F)cc2)[C@H]2c3cc(C(=O)N4CCCC4)n(CCSCCO)c3C[C@H]2CN1C(=O)c1ccccc1`, for which the composite z-score was found to be 0.855 with Albumin (Bos taurus); 0.241 in experiment [2]; 0.231 in [3]; 0.839 in [4]; 3.25 in experiment [5]; 0.258 in experiment [6]. For the same compound, the composite z-score was 0.644 with Sam68 (KHDRBS1), -0.562 in [7] and 0.532 in experiment [8]. In addition, the composite Z-score in experiment [1] was -0.338 (inactive).
`Cc1ccc(N2C(=O)c3ccccc3[C@@H](C(=O)NCCN3CCOCC3)[C@@H]2c2ccc(CO)cc2)nc1`: the composite z-score in the experiment with Albumin (Bos taurus) is 0.132; in [2], 0.595; in [3], -0.162; in [4], -0.234; in [5], 0.719; in experiment [6] it was -0.496. Further, the composite z-score was -0.342 with Sam68 (KHDRBS1), -1.27 in experiment [7] and -0.469 in [8]. In addition, in experiment [1], the composite Z-score is 0.309 (inactive).
In the case of `CO[C@H]1O[C@H](CO)[C@@H](OC(=O)Nc2cccc(F)c2)[C@H](OC(=O)c2cc3ccccc3[nH]2)[C@H]1OC(=O)c1cc2ccccc2[nH]1`, the composite z-score was 0.467 with Albumin (Bos taurus); -0.0048 in experiment [2]; -0.132 in experiment [3]; 0.209 in [4]; 0.799 in [5]; 0.337 in [6]. Moreover, the figures for the composite z-score (with Sam68 (KHDRBS1); in experiment [7]; in experiment [8]) were -0.537, -0.332 and -0.732, respectively. For the same compound, in [1], the composite Z-score was -0.0925 (inactive).
Take `C=CC[C@H](O)c1ccc(O)c2ccccc12`: the composite z-score with Albumin (Bos taurus) was -0.491; in experiment [2] it was 0.037; in [3], -0.0904; in [4], 0.421; in [5], 1.63; in experiment [6] it was 0.0233. Further, the composite z-score with Sam68 (KHDRBS1) was determined as 1.06; in experiment [7] it was 1.4; in experiment [8], 0.79. The composite Z-score in experiment [1] was 0.579 (inactive).
For `C=CCOC(=O)[C@H]1[C@@H]2C(=O)O[C@@H](c3ccccc3)[C@@H](c3ccccc3)N2[C@@H](c2ccc(OCCOC(=O)[C@H]3C[C@H]4C(=O)NCC(=O)N4[C@H]3c3ccc(O)cc3)cc2)[C@]12C(=O)Nc1ccccc12`, the composite z-score was -0.501 with Albumin (Bos taurus); 0.948 in experiment [2]; -0.0631 in experiment [3]; 0.6 in [4]; 1.67 in experiment [5]; 0.96 in experiment [6]. Also, the composite z-score with Sam68 (KHDRBS1) was found to be 1.29; in experiment [7] it was 0.815; in experiment [8] it was 1.18. Moreover, the composite Z-score in experiment [1] was 1.19 (inactive).
Consider `CCOC(=O)C1=CC[C@@H](c2ccccc2)N(S(=O)(=O)c2ccc(C)cc2)[C@@H]1C#N`, for which the composite z-score in the experiment with Albumin (Bos taurus) was 0.118; in experiment [2], 0.0112; in experiment [3], -0.026; in experiment [4] it was 0.518; in experiment [5], 1.87; in experiment [6] it was -0.0567. The composite z-score in the experiment with Sam68 (KHDRBS1) is 1.23; in experiment [7], -0.315; in experiment [8] it was 0.855. Also, the composite Z-score in experiment [1] was 0.4 (inactive).
Consider `O=C1C2C=CC(C(O)c3ccccn3)N(Nc3ccc([N+](=O)[O-])cc3)C2C(=O)N1c1ccccc1` (stereo not given), for which the composite z-score with Albumin (Bos taurus) was found to be 0.89; in experiment [2] it was 0.0162; in experiment [3], 0.0215; in experiment [4], 0.592; in [5] it was 0.438; in experiment [6], 1.85. Further, the values for the composite z-score (with Sam68 (KHDRBS1); in experiment [7]; in [8]) were 0.102, -0.421 and 1.13, respectively. Further, the composite Z-score in experiment [1] was 0.0129 (inactive).
With `CC[C@@H](O[Si](C#C[Si](C(C)C)(C(C)C)C(C)C)(C(C)C)C(C)C)c1cn(Cc2cccc(Cl)c2)nn1`, the composite z-score was 0.0711 with Albumin (Bos taurus); -0.119 in experiment [2]; -0.0495 in experiment [3]; 0.226 in experiment [4]; 0.233 in experiment [5]; 0.773 in [6]. Moreover, the composite z-score is 1.04 with Sam68 (KHDRBS1), 0.451 in experiment [7] and 0.68 in [8]. In addition, the composite Z-score in experiment [1] was -0.0359 (inactive).
For the compound `CC(C)N1CC=CC23O[C@@H]4/C=C\CCCOC(=O)C4[C@H]2C(=O)N(C(C)CO)[C@@H]3C1=O` (stereo not given in full), the composite z-score was -0.446 with Albumin (Bos taurus); -0.24 in experiment [2]; -0.177 in [3]; 0.913 in experiment [4]; 0.17 in experiment [5]; -0.443 in experiment [6]. Further, the composite z-score is -0.222 with Sam68 (KHDRBS1), -0.956 in [7] and -0.313 in experiment [8]. For the same compound, the composite Z-score in experiment [1] is 0.0835 (inactive).
